Source: PubChem BioAssay AID651610 (Broad Institute, 2012)
About 3,900 (1.1%) of roughly 360,000 compounds were called active.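 The calls were made as follows: active = mean replicate inhibition score of at least 50 and every replicate individually at or above 50; inconclusive = only one of the two criteria met; inactive = mean below 50 and not all replicates reaching 50.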 The entries come from a sample that favours actives as a whole.

Assay: blockers of JRFL envelope-mediated fusion – HeLa-JRFL effector, CEM21 target cells, luciferase, primary screen (AID 651610);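 also: 0% = plate neutral controls and 100% = maraviroc near 300 nM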
Settings: HeLa-JRFL Env/CEM21 cell fusion, hits give high values; at 16.7 µM unless noted

Structure (SMILES)	inhibition
C[C@@H]1CN([C@H](C)CO)C(=O)c2cccc(NS(=O)(=O)c3ccc(Cl)cc3)c2O[C@H]1CN(C)Cc1ccc(C(F)(F)F)cc1	9.64% (inactive)
C[C@@H]1CN([C@@H](C)CO)C(=O)c2cc(NC(=O)C3CCCCC3)ccc2O[C@@H](C)CCCCO[C@H]1CN(C)C(=O)CCC(F)(F)F	7.33% (inactive)
O=C(C[C@@H]1CC[C@@H]2[C@H](COC[C@H](O)CN2Cc2ccc(F)cc2)O1)NCc1ccncn1	-13.2% (inactive)
CCCCOCCCNC(=O)C[C@@H]1C[C@@]2(C(=O)OCC)CCCC=C2N(CCC2=CCCCC2)C1=O	34.4% [at 12.3 µM] (inactive)
CCN(CC)CCCN=Cc1c(O)n(-c2ccc(C)cc2)c(=O)c2ccccc12	-12.6% [at 12.3 µM] (inactive)
COc1ccc(N(CC(=O)Nc2ccc(C)cc2C)S(=O)(=O)c2ccccc2[N+](=O)[O-])c(OC)c1	31.2% [at 12.3 µM] (inactive)
CO[C@H]1CN(C)C(=O)c2cc(NC(=O)c3ccccc3)ccc2OC[C@H](C)NC[C@H]1C	-18.7% (inactive)
Cc1cccc(N(CC(O)CN(C)C)S(=O)(=O)c2ccccc2)c1 (centres undefined)	-28.3% [at 12.3 µM] (inactive)
C[C@@H]1CN([C@@H](C)CO)C(=O)c2cc(NC(=O)Cc3ccccc3)ccc2O[C@@H](C)CCCCO[C@@H]1CN(C)C(=O)Nc1ccccc1	34.3% (inactive)
CC1(C(=O)NCc2cccc3ccccc23)CCN1Cc1ccc(-c2ccccc2)o1 (centres undefined)	102% [at 12.3 µM] (active)
C[C@@H]1CN([C@@H](C)CO)C(=O)Cc2cc(NC(=O)Nc3ccc4c(c3)OCO4)ccc2O[C@@H]1CN(C)C(=O)Nc1ccc2c(c1)OCO2	-15.9% (inactive)
OCCCNc1nccc(-c2cc(Nc3cccc(Cl)c3)ncn2)n1	95.7% [at 12.3 µM] (active)
Cc1ccc2nc(-c3ccc(Br)cc3)cn2c1	34.5% [at 12.3 µM] (inactive)
C[C@H](CO)N1C[C@H](C)[C@H](CN(C)S(C)(=O)=O)Oc2ncc(C3=CCCCC3)cc2C1=O	10.5% (inactive)
O=C(NCC(F)(F)F)[C@H]1[C@H](CO)[C@H]2Cn3c(ccc(-c4ccncc4)c3=O)[C@H]2N1Cc1ccncc1	-9.96% (inactive)
C[C@@H]1CN([C@H](C)CO)C(=O)Cc2cc(NC(=O)Cn3cnnn3)ccc2O[C@H]1CN(C)Cc1ccc(C(F)(F)F)cc1	3.54% (inactive)
Cc1ccc(-n2c(O)c(C=Nc3ccc(S(=O)(=O)Nc4ncccn4)cc3)c3ccccc3c2=O)cc1C	65% [at 12.3 µM] (active)
O=C(Cc1ccncc1)NCC[C@H]1CC[C@H](NC(=O)C2CC2)[C@H](CO)O1	4.94% (inactive)
Cc1ccc(CN(CC(=O)NC2CCCCC2)C(=O)c2csnn2)cc1	-2.9% [at 12.3 µM] (inactive)
C[C@H]1CN([C@@H](C)CO)C(=O)Cc2cc(NC(=O)C3CC3)ccc2O[C@@H]1CN(C)C(=O)NC1CCCCC1	2.31% (inactive)
O=C(C[C@@H]1CC[C@H]2NC[C@H](O)COC[C@@H]2O1)NCCN1CCCCC1	-8.63% (inactive)
CCOC(=O)[C@]12CCCC=C1N(CCC1=CCCCC1)C(=O)[C@H](CC(=O)NCCCOC)C2	20% [at 12.3 µM] (inactive)

Structure (SMILES)	inhibition
CCCCOCCCNC(=O)C[C@@H]1C[C@@]2(C(=O)OC)CCCCC=C2N(CCC2=CCCCC2)C1=O	63.6% [at 12.3 µM] (active)
O=C(NCC[C@H]1CC[C@@H](NC(=O)C2CC2)[C@H](CO)O1)c1ccc(F)cc1	13.4% (inactive)
COc1ccccc1CNC(=O)C1CCN(S(C)(=O)=O)CC1	-69% [at 12.3 µM] (inactive)
C[C@H]1CCCCO[C@@H](CN(C)C(=O)c2ccccc2)[C@@H](C)CN([C@@H](C)CO)C(=O)c2cc(NS(=O)(=O)c3ccccc3)ccc2O1	-27.7% (inactive)
COc1ccc(NC(=O)Nc2ccc3c(c2)CC(=O)N([C@H](C)CO)C[C@H](C)[C@H](CN(C)S(=O)(=O)c2ccc(OC)cc2)O3)cc1	42.7% (inactive)
C=CCn1c(C)cc(C2=NNC(=NCC)SC2)c1C	68.8% [at 12.3 µM] (active)
Cc1nn(Cc2ccc(Cl)c(Cl)c2)c(C)c1NC(=O)c1cc(C2CC2)on1	-1.78% [at 12.3 µM] (inactive)
Cn1c(Nc2cccc(Cl)c2)nc2ccccc21	-29.5% [at 12.3 µM] (inactive)
C[C@H](CO)N1C[C@H](C)[C@H](CN(C)Cc2ccc(C(=O)O)cc2)Oc2ccc(NS(=O)(=O)c3cn(C)cn3)cc2CC1=O	-3.12% (inactive)
CN1CCN(C(=O)C[C@H]2C[C@@H]3c4cc(NC(=O)NC5CCCC5)ccc4O[C@@H]3[C@@H](CO)O2)CC1	-8.97% (inactive)
O=C(Nc1cc(Cl)cc(Cl)c1)N[C@H]1CC[C@@H](CCNS(=O)(=O)c2cccc(F)c2)O[C@H]1CO	0.313% (inactive)
COc1ccccc1C(=O)COC(=O)CNS(=O)(=O)c1ccc(NC(C)=O)cc1	-8.08% [at 12.3 µM] (inactive)
O=C1[C@H]2[C@@H](c3ccc(Cl)cc3)N3C(=O)N(c4cccc(F)c4)C(=O)[C@@]3(Cc3ccccc3)[C@H]2C(=O)N1C1CCCCC1	1.92% [at 12.3 µM] (inactive)
CC1CCN(C(=O)COC(=O)c2cc(S(=O)(=O)N3CCOCC3)ccc2Cl)CC1	5.19% [at 12.3 µM] (inactive)
COc1ccc(C(=O)Nc2nc(-c3ccc(S(=O)(=O)N4CCOCC4)cc3)cs2)cc1	93.5% [at 12.3 µM] (active)
CCN1C(=O)[C@H]2[C@@H](c3ccc(C)cc3)N3C(=O)N(c4cccc(Br)c4)C(=O)[C@@]3(CC)[C@H]2C1=O	82.7% [at 12.3 µM] (active)
O=C(Nc1cccn(Cc2c(Cl)cccc2Cl)c1=O)c1ccc(Cl)cc1	76.4% [at 12.3 µM] (active)
CCCCNC(=O)N(O)C1N(/N=C/c2ccccc2O)C(=S)SC1(C)C (centres undefined)	89.7% [at 12.3 µM] (active)
COc1ccccc1CNC(=O)CCCN1C(=O)NC2(CCCC2)C1=O	2.68% [at 12.3 µM] (inactive)
O=C1c2cccnc2C(Nc2ccc(S(=O)(=O)N3CCCCCC3)cc2)N1Cc1ccccc1 (centres undefined)	75.5% [at 12.3 µM] (active)
CCOC(=O)N1CCN(C(=O)c2nn(-c3ccc(C)cc3)c(=O)c3c2c2ccccc2n3C)CC1	-11% [at 12.3 µM] (inactive)
COc1ccc(-c2cnc3c(c2)C(=O)N([C@H](C)CO)C[C@H](C)[C@H](CN(C)S(=O)(=O)c2ccccc2)O3)cc1	11.4% (inactive)

Structure (SMILES)	inhibition
C[C@@H]1CN([C@@H](C)CO)C(=O)Cc2cc(NC(=O)C3CCCCC3)ccc2O[C@@H]1CN(C)Cc1ccncc1	6.59% (inactive)
CCC(C)N1C(=S)SC(C)(C)C1N(O)C(=O)NC1CCCCC1 (centres undefined)	16.9% [at 12.3 µM] (inactive)
NC(c1csc(NC(=O)Nc2cccc(C(F)(F)F)c2)n1)C1CCCCC1 (centres undefined)	61% [at 12.3 µM] (active)
Cn1c(C(=O)N2CCC(C(N)=O)CC2)cc2c(=O)n(C)c3ccccc3c21	0.068% [at 12.3 µM] (inactive)
COc1ccc(Cl)cc1NC(=O)CN(C)C(=O)c1cc2ccccc2cc1OC	26.5% [at 12.3 µM] (inactive)
c1ccc(-c2cnc(CN3CCN(c4ccccc4)CC3)o2)cc1	3.52% [at 12.3 µM] (inactive)
Cc1ccccc1S(=O)(=O)N[C@H]1CC[C@@H](CCn2cc(Cc3ccccc3)nn2)O[C@H]1CO	0.428% (inactive)
COc1ccc(NC(=O)N(C)C[C@@H]2Oc3ccc(NS(=O)(=O)c4ccc(C)cc4)cc3CC(=O)N([C@@H](C)CO)C[C@H]2C)cc1	4.71% (inactive)
COc1ccc(-c2cc(-c3ccc(N)cc3)nc(N)c2C#N)cc1OC	22.6% [at 12.3 µM] (inactive)
C[C@@H]1CCCCO[C@@H](CN(C)Cc2ccc3c(c2)OCO3)[C@@H](C)CN([C@@H](C)CO)C(=O)c2cc(NC(=O)C3CCCCC3)ccc2O1	-19.5% (inactive)
COc1ccc(S(=O)(=O)N(C)C[C@@H]2OCCCC[C@H](C)Oc3ccc(NC(=O)NC4CCCCC4)cc3C(=O)N([C@H](C)CO)C[C@H]2C)cc1	20.2% (inactive)
O=C(NC[C@H]1CC[C@@H]2[C@@H](CN2S(=O)(=O)c2ccccc2F)O1)C1CCCCC1	5.54% (inactive)
CN(C)CCN(C(=O)C1=COCCO1)c1nc2ccc(Cl)cc2s1	-71.9% [at 12.3 µM] (inactive)
Cc1cc(S(=O)(=O)Nc2ccc(C(=O)NCC(c3ccco3)N3CCCC3)cc2)ccc1F (centres undefined)	57.1% [at 12.3 µM] (active)
CS(=O)(=O)N(CC(=O)NC1CCCC1)Cc1ccc(F)cc1	12.4% [at 12.3 µM] (inactive)
Cc1cc(C(C)(C)C)oc1C(=O)N(CC(=O)NC1CCCC1)Cc1ccc(Cl)cc1	73.7% [at 12.3 µM] (active)
C[C@@H](CN1C2=NC[C@@H](Cc3ccccc3)N2C[C@H]1Cc1ccc(O)cc1)NC(=O)CCC1CCCCC1	-12.9% [at 12.3 µM] (inactive)
COc1ccc2cc(-c3[nH]ncc3CNCCn3nc(C)cc3C)ccc2c1	-11.4% [at 12.3 µM] (inactive)
CCCOc1ccc(N2C(=O)CC(N(CCc3ccc(S(N)(=O)=O)cc3)C(C)=O)C2=O)cc1 (centres undefined)	19.9% [at 12.3 µM] (inactive)
O=C(CCS(=O)(=O)c1ccccc1)NC1CCCC1	11.3% [at 12.3 µM] (inactive)
